What all share (assay): DAPPL (digital affinity profiling via proximity ligation, sequencing); 10 mM Tris-HCl pH 7.5, 50 mM NaCl, 1 mM DTT, 4% glycerol, room temperature, 30 min; GST-TFs on glutathione beads, 16-mer random dsDNA library, 0.1% formaldehyde crosslink after washing; high values mean tight binding
One experiment has as its target T1, FEV (Homo sapiens, UniProt Q99581 1-238).
T1 sequence: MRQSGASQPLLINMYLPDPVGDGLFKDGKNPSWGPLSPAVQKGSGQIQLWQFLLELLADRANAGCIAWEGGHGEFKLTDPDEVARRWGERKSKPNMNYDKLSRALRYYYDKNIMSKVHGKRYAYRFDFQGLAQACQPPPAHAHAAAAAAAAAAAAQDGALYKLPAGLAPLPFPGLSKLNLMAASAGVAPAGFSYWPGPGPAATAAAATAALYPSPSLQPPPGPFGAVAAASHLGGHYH
The settings on record: protein: recombinant; tags: N-terminal GST; dsDNA, one strand shown. In a few lines:
(§1)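 Binding signal is each hexamer's read frequency for a factor divided by its frequency in the tag-only sample. The factors were GST-fused human transcription factors from yeast, captured on glutathione beads, DNA-barcoded and pooled with that sample. Pools were incubated with 200 nmole of a random double-stranded 16-mer DNA library in Tris/NaCl/DTT/glycerol buffer at room temperature for 30 min, then washed, crosslinked with 0.1% formaldehyde, proximity-ligated with BsaI/T4 ligase (1 h, 37 °C), PCR-amplified and sequenced on an Illumina NextSeq500.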

The target of another experiment is ETV5 (Homo sapiens, UniProt P41161 1-510). Particulars: protein: recombinant; tags: N-terminal GST; dsDNA, one strand shown. In a few lines: as §1
Another experiment has as its target HSF1 (Homo sapiens, UniProt Q00613 1-529). Particulars: protein: recombinant; tags: N-terminal GST; chain copies: 3; dsDNA, one strand shown. In a few lines: as §1
The target of another experiment is T2, SPIC (Homo sapiens, UniProt Q8N5J4 1-248).
T2 sequence: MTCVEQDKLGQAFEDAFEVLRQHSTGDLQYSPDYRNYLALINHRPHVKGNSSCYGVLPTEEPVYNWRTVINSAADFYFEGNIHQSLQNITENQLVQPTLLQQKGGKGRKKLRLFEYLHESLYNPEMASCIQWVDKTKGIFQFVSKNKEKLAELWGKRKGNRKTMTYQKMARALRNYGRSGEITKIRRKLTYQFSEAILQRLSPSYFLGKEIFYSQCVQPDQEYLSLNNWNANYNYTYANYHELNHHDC
Particulars: protein: recombinant; tags: N-terminal GST; dsDNA, one strand shown. The method in brief:
as §1

Another experiment addresses ELF4 (Homo sapiens, UniProt Q99607 1-663). The settings on record: protein: recombinant; tags: N-terminal GST; dsDNA, one strand shown. In a few lines: as §1
The target of a further experiment is T3, ELK4 (Homo sapiens, UniProt P28324-2 1-405).
T3 sequence: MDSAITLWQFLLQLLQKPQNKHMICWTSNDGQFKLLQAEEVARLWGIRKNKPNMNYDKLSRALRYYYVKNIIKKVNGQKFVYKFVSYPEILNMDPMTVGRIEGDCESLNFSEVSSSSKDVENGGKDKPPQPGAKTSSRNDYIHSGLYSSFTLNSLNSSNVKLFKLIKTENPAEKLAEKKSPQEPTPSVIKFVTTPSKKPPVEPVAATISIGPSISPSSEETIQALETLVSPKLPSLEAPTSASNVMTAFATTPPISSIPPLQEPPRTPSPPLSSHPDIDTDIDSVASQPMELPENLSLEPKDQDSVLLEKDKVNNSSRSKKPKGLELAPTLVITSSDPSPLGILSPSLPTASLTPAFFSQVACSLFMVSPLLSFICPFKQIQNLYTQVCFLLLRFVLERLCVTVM
Particulars: protein: recombinant; tags: N-terminal GST; dsDNA, one strand shown. In a few lines: as §1

The next experiment addresses T4, ETV2 (Homo sapiens, UniProt O00321 1-342).
T4 sequence: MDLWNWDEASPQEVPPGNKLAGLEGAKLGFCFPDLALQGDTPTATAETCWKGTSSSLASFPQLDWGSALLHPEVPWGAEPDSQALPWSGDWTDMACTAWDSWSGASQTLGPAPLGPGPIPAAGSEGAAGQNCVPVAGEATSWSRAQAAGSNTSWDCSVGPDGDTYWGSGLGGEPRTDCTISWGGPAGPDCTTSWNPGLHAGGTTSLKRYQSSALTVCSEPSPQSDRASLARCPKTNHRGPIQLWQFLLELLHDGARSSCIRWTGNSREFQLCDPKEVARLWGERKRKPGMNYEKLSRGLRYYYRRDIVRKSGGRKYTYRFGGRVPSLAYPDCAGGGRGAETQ
Particulars: protein: recombinant; tags: N-terminal GST; dsDNA, one strand shown. The method in brief: as §1

Another experiment has as its target T5, ELF3 (Homo sapiens, UniProt P78545 1-371).
T5 sequence: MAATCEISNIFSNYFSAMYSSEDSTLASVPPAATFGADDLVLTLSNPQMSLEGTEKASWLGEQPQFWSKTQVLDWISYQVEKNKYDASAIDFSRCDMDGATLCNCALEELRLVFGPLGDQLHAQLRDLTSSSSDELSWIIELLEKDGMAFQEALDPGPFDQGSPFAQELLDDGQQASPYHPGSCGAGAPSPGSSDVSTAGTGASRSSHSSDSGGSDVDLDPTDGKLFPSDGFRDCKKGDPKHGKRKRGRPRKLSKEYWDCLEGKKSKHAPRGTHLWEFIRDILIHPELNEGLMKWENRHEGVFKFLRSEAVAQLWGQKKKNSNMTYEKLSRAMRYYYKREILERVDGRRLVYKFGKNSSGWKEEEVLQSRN
The settings on record: protein: recombinant; tags: N-terminal GST; dsDNA, one strand shown. The method in brief: as §1

The next experiment deals with CRX (Homo sapiens, UniProt O43186 1-299). The settings on record: protein: recombinant; tags: N-terminal GST; dsDNA, one strand shown. In a few lines: as §1
The next experiment deals with ETV1 (Homo sapiens, UniProt P50549 1-477). The settings on record: protein: recombinant; tags: N-terminal GST; dsDNA, one strand shown. The method in brief: as §1
The next experiment concerns the target T6, ERF (Homo sapiens, UniProt P50548 1-548).
T6 sequence: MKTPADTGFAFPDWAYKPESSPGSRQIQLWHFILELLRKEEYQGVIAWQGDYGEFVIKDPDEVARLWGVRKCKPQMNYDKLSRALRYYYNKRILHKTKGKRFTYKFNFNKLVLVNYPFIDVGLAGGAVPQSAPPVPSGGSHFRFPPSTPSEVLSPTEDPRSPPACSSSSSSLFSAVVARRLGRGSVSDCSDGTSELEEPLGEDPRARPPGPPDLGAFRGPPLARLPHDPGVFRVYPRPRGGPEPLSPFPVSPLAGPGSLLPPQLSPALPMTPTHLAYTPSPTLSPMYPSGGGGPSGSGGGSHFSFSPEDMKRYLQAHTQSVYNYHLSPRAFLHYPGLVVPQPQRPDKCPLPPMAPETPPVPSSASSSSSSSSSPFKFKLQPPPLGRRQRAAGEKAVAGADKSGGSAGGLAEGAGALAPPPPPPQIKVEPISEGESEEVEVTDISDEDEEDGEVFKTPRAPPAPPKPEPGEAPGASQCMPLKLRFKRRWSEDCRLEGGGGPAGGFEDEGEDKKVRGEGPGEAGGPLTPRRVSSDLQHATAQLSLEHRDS
The settings on record: protein: recombinant; tags: N-terminal GST; dsDNA, one strand shown. The method in brief:
as §1

For the next experiment, the target named is T7, ETV3L (Homo sapiens, UniProt Q6ZN32 1-361).
T7 sequence: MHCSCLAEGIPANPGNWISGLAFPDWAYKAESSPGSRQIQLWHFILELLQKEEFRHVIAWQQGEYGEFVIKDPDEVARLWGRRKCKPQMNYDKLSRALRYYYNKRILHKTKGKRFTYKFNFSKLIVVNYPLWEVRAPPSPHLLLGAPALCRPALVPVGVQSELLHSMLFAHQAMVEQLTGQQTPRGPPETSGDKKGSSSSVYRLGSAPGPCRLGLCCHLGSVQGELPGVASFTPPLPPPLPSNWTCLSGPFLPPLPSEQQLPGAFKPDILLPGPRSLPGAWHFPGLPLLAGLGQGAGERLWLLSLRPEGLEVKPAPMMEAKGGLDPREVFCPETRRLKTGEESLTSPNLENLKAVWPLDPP
The settings on record: protein: recombinant; tags: N-terminal GST; dsDNA, one strand shown. In a few lines: as §1

The target of another experiment is T8, ETS2 (Homo sapiens, UniProt P15036 1-469).
T8 sequence: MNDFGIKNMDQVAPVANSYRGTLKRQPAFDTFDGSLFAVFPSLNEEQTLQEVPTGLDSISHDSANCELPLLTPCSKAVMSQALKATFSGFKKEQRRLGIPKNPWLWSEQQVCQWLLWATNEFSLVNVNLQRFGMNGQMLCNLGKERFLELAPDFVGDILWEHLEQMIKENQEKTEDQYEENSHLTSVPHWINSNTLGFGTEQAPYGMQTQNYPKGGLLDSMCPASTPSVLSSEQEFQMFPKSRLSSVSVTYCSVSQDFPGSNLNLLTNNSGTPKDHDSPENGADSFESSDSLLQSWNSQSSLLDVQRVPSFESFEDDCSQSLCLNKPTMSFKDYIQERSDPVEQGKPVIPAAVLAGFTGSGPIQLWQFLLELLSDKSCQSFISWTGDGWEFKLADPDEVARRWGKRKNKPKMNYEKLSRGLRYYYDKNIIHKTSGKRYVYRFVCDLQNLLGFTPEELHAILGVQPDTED
The settings on record: protein: recombinant; tags: N-terminal GST; dsDNA, one strand shown. The method in brief: as §1

For a further experiment, the target named is T9, SPDEF (Homo sapiens, UniProt O95238 1-335).
T9 sequence: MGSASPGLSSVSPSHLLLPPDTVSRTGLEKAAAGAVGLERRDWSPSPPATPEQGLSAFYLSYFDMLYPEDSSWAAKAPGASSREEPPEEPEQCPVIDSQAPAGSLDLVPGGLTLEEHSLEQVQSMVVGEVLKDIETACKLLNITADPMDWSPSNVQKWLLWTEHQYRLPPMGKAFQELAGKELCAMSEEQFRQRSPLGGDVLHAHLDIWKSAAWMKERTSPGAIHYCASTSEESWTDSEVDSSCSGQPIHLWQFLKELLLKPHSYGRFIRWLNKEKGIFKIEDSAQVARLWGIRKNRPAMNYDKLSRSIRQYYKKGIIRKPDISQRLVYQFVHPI
Particulars: protein: recombinant; tags: N-terminal GST; dsDNA, one strand shown. In a few lines:
as §1

The target of a further experiment is T10, ETV7 (Homo sapiens, UniProt Q9Y603 1-341).
T10 sequence: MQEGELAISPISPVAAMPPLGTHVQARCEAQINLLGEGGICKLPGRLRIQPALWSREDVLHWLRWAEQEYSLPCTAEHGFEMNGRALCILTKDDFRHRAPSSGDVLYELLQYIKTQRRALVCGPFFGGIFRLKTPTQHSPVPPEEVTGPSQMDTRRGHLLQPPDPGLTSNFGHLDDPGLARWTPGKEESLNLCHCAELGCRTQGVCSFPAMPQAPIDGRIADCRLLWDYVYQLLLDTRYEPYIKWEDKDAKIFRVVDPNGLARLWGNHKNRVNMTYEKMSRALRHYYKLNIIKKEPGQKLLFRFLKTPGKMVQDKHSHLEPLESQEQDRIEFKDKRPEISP
The settings on record: protein: recombinant; tags: N-terminal GST; dsDNA, one strand shown. The method in brief:
as §1

A further experiment concerns the target T11, ELF5 (Homo sapiens, UniProt Q9UKW6-2 1-255).
T11 sequence: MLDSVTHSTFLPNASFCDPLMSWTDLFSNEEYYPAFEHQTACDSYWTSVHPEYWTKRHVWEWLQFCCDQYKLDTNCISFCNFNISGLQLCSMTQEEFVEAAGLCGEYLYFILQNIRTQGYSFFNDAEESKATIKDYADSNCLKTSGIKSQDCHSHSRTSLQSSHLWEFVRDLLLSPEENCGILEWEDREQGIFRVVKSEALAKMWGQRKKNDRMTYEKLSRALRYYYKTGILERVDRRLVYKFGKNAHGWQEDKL
Particulars: protein: recombinant; tags: N-terminal GST; dsDNA, one strand shown. In a few lines: as §1

Another experiment concerns the target T12, ETV3 (Homo sapiens, UniProt P41162-2 1-143).
T12 sequence: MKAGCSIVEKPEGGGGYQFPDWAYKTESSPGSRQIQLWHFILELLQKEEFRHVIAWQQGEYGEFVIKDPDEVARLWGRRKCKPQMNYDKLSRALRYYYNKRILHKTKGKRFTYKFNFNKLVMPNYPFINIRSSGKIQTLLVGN
Particulars: protein: recombinant; tags: N-terminal GST; dsDNA, one strand shown. The method in brief:
as §1

For the next experiment, the target named is ETV6 (Homo sapiens, UniProt P41212 1-452). Particulars: protein: recombinant; tags: N-terminal GST; dsDNA, one strand shown. In a few lines:
as §1

Chain of CRX (O43186 whole entry): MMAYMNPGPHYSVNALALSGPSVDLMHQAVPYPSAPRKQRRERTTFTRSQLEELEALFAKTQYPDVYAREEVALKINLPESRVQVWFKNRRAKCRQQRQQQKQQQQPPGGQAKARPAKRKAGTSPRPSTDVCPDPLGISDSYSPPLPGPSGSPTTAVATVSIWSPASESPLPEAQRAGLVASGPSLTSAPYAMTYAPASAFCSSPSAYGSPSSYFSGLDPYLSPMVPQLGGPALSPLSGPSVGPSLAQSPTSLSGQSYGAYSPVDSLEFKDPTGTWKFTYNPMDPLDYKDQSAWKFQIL
Chain of ETV5 (P41161 whole entry): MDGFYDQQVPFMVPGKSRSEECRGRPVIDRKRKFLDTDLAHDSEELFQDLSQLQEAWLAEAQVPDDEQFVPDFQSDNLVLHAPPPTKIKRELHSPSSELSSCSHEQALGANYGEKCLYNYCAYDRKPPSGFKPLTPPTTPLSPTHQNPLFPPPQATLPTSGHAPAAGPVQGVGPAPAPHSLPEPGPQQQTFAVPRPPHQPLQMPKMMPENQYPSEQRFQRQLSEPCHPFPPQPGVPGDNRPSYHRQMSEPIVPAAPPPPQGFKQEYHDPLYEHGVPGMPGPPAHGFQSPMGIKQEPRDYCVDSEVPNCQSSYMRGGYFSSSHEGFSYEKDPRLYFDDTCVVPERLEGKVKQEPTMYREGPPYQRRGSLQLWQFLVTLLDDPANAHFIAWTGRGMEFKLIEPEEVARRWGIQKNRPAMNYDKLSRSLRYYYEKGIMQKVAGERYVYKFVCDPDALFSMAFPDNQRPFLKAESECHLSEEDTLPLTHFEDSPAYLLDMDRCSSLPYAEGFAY
Chain of ETV1 (P50549 whole entry): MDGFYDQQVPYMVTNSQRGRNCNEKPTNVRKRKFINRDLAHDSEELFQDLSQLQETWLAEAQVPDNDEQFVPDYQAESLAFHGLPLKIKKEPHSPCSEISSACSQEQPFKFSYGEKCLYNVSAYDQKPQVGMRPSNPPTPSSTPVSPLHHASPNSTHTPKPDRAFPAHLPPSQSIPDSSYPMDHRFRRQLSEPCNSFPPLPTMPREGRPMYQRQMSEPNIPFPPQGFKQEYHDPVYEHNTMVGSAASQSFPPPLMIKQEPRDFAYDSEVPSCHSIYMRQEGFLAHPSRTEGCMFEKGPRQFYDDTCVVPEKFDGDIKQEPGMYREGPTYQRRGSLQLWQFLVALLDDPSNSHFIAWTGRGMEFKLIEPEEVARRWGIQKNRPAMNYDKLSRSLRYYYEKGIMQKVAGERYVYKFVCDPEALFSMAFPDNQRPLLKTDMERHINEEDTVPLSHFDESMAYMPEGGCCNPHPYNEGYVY
Chain of HSF1 (Q00613 whole entry): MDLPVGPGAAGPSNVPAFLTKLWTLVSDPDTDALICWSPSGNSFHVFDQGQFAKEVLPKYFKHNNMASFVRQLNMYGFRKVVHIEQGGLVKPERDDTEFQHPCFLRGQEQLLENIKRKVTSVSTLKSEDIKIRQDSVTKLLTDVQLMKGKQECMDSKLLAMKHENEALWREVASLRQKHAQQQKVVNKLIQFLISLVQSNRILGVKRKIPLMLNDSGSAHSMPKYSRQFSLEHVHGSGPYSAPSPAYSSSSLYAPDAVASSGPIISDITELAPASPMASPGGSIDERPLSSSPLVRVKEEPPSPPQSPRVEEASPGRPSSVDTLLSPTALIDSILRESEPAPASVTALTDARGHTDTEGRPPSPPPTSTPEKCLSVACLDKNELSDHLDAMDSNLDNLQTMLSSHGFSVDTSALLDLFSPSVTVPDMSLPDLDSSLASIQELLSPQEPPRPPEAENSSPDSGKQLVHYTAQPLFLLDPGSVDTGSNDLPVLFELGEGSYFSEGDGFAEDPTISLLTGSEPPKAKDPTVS
Chain of ETV6 (P41212 whole entry): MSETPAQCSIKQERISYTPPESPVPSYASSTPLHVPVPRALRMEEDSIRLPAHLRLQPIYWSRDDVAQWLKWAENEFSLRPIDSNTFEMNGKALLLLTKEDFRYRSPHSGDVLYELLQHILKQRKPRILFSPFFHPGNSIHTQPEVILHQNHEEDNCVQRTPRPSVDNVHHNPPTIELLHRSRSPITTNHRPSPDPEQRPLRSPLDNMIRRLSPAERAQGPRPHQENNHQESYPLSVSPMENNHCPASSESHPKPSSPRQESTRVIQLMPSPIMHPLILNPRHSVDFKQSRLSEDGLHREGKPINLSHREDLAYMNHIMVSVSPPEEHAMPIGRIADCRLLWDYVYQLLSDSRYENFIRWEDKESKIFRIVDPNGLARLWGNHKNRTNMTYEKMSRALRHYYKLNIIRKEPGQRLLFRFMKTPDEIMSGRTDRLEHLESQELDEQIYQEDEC
Chain of ELF4 (Q99607 whole entry): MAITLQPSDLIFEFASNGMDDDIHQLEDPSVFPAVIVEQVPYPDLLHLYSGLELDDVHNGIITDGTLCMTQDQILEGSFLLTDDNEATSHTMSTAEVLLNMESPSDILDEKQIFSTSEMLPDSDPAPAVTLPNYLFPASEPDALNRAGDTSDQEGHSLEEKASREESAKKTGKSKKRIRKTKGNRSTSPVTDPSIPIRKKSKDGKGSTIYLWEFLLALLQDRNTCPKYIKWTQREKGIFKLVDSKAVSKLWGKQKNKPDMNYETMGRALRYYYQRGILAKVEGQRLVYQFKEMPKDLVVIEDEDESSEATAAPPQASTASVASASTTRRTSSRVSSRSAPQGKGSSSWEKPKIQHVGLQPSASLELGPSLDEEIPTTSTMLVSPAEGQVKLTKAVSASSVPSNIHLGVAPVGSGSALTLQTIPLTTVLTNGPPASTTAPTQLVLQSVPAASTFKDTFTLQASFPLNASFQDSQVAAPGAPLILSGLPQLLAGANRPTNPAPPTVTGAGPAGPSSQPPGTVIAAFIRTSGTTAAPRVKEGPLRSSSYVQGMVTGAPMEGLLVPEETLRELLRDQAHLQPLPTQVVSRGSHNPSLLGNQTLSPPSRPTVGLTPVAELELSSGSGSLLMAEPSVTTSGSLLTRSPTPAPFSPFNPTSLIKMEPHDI

In the case of TTATCG, the binding signal in the experiment with FEV was 1.21 fold enrichment (6-mer frequency, TF over GST control); in the experiment with ETV5, 1.25 fold enrichment (6-mer frequency, TF over GST control); with HSF1 it was 1.99 fold enrichment (6-mer frequency, TF over GST control); in the experiment with SPIC, 1.33 fold enrichment (6-mer frequency, TF over GST control); with ELF4 it was 1.27 fold enrichment (6-mer frequency, TF over GST control); in the experiment with ELK4 it was 1.37 fold enrichment (6-mer frequency, TF over GST control). Moreover, the binding signal with ETV2 is 1.18 fold enrichment (6-mer frequency, TF over GST control); in the experiment with ELF3, 1.22 fold enrichment (6-mer frequency, TF over GST control); with CRX, 2.79 fold enrichment (6-mer frequency, TF over GST control); with ETV1, 1.2 fold enrichment (6-mer frequency, TF over GST control); in the experiment with ERF it was 1.2 fold enrichment (6-mer frequency, TF over GST control); with ETV3L, 1.32 fold enrichment (6-mer frequency, TF over GST control). For the same sequence, the binding signal with ETS2 was 1.2 fold enrichment (6-mer frequency, TF over GST control); with SPDEF it was 1.16 fold enrichment (6-mer frequency, TF over GST control); with ETV7, 1.02 fold enrichment (6-mer frequency, TF over GST control); with ELF5, 1.25 fold enrichment (6-mer frequency, TF over GST control); with ETV3, 1.22 fold enrichment (6-mer frequency, TF over GST control); with ETV6, 1.27 fold enrichment (6-mer frequency, TF over GST control).

(Values after PMC7862700, “An all-to-all approach to the identification of sequence-specific readers for epigenetic DNA modifications on cytosine”.)
